Assay results reported in PubChem BioAssay (NCI).
This is part of a sample that, as a whole, favours compounds with a hit. Of some 79,000 tested, about 15% had one in any assay. Activity calls are given as the source filed them. Cut-off read from the data, not from the text of the source: active = growth inhibition above about 70%; inactive = the rest.

Key:
[1] = NCI Yeast Anticancer Drug Screen. Data for the rad52 strain (AID 147);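 note: 0% = growth of vehicle-treated control cultures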; details: S. cerevisiae rad52 mutant growth inhibition, active compounds read high
Outline: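 Read-out: growth inhibition versus vehicle-treated controls. Cells were a DNA repair-deficient yeast strain treated with compounds.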

[2] = NCI Yeast Anticancer Drug Screen. Data for the wt1 strain (AID 149);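 note: 0% = growth of vehicle-treated wt1 cultures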; details: S. cerevisiae wt1 strain (SPY 50644) growth inhibition, active compounds read high
Outline: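 wt1 strain grown with compound or vehicle; inhibition taken from the growth difference.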

[3] = NCI Yeast Anticancer Drug Screen. Data for the rad50EPP+ strain (AID 151);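 note: 0% = growth of vehicle-treated control cultures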; details: S. cerevisiae rad50 mutant strain, active compounds read high
Outline: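 Growth inhibition read against vehicle controls in rad50EPP+ yeast, a strain altered in DNA damage repair, after compound exposure.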

[4] = NCI Yeast Anticancer Drug Screen. Data for the mgt1 strain (AID 153); details: S. cerevisiae mgt1 mutant growth inhibition, active compounds read high
Outline: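 mgt1 yeast grown with test compound; read-out is growth inhibition versus vehicle-treated cultures.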

[5] = NCI Yeast Anticancer Drug Screen. Data for the rad50 strain (AID 155);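 note: 0% = growth of vehicle-only cultures of the same strain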; details: S. cerevisiae rad50 strain growth inhibition, active compounds read high
Outline: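 DNA repair mutant yeast, compound exposure, growth read-out; inhibition is taken relative to vehicle.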

[6] = NCI Yeast Anticancer Drug Screen. Data for the mec2-1 strain (AID 157); details: S. cerevisiae mec2-1 strain, active compounds read high
Outline: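 Yeast mec2-1 mutant treated with compound. Readout: growth inhibition vs vehicle controls.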

[7] = NCI Yeast Anticancer Drug Screen. Data for the rad14 strain (AID 159);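 note: 0% = growth of vehicle-treated control cultures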; details: S. cerevisiae rad14 strain growth inhibition, active compounds read high
Outline: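 DNA repair-defective yeast, compound-exposed; % growth inhibition derived by comparison with vehicle-treated controls.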

[8] = at 5.0 µM (retest, dose inferred, filed as 0.5)
[9] = at 50.0 µM (retest, dose inferred, filed as 5.0)

Measured: growth inhibition

COc1cc(C2C3=C(COC3=O)Oc3cc4c(cc32)OCO4)ccc1O (centres undefined)
active: [1]; at 100.0 µM 72% | [5]; [8] 95% | [5]; [9] 95% | [5]; at 100.0 µM 73%
inactive: [1]; at 1.2 µM -1% | [1]; at 3.7 µM 2% | [1]; at 11.0 µM 7% | [1]; at 33.0 µM 34% | [2]; at 1.2 µM -2% | [2]; at 3.7 µM -7% | [2]; at 11.0 µM -5% | [2]; at 33.0 µM -5% | [2]; at 100.0 µM 31% | [3]; at 1.2 µM -3% | [3]; at 3.7 µM 0% | [3]; at 11.0 µM -3% | [3]; at 33.0 µM 4% | [3]; at 100.0 µM 15% | [4]; at 1.2 µM -1% | [4]; at 3.7 µM 1% | [4]; at 11.0 µM 0% | [4]; at 33.0 µM -5% | [4]; at 100.0 µM 30% | [5]; at 1.2 µM 0% | [5]; at 3.7 µM 5% | [5]; at 11.0 µM -10% | [5]; at 33.0 µM 35% | [5]; at 50.0 µM 55.9% | [6]; at 1.2 µM -3% | [6]; at 3.7 µM -2% | [6]; [8] -10% | [6]; at 11.0 µM -3% | [6]; at 33.0 µM -4% | [6]; [9] -10% | [6]; at 50.0 µM 32.2% | [6]; at 100.0 µM 33% | [7]; at 1.2 µM 1% | [7]; at 3.7 µM -1% | [7]; at 11.0 µM -6%
